Test [1] has as its target Rap guanine nucleotide exchange factor 3 (Homo sapiens) (UniProt O95398). Nature of the test: Confirmatory qHTS for antagonist of cAMP-regulated guanine nucleotide exchange factor 3 (EPAC1) (AID 1645880). Note: nearly all actives have a fitted effect of over 55% in size. Note: potency is the fitted concentration of half-maximal effect. The procedure, abridged:
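Nucleotide exchange uses 100 nM EPAC1, 250 nM RAP1B-BODIPY-GDP and 50 uM GDP, with compounds in a concentration-titration series. After 5 min at room temperature, fluorescence (480 nm ex/540 nm em) is read every 5 min for 30 min. Data are normalized to control ATA and DMSO.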
Background: In qHTS, concentration-response curves come from the screen itself.

Test [2] has the same target. Nature of the test: Confirmatory qHTS for agonist of cAMP-regulated guanine nucleotide exchange factor 3 (EPAC1) (AID 1645881).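 Note: EPAC1 catalysed release of BODIPY-GDP from Rap1B seen as fluorescence loss; 100% = effect of cAMP agonist control; nearly all actives have a fitted effect of over 75% in size.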
The target in test [3] is Rap guanine nucleotide exchange factor 4 (Homo sapiens) (UniProt Q8WZA2). Put plainly: Confirmatory qHTS for agonist of cAMP-regulated guanine nucleotide exchange factor 4 (EPAC2) (AID 1645884).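 Note: nucleotide exchange releases bodipy-GDP from Rap1 and this lowers its fluorescence; % is set by controls: 0 for no effect and ±100 for the full control effect; nearly all actives have a fitted effect of over 65% in size.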
Chain of Rap guanine nucleotide exchange factor 4 (Homo sapiens) (Q8WZA2 whole entry, looked up): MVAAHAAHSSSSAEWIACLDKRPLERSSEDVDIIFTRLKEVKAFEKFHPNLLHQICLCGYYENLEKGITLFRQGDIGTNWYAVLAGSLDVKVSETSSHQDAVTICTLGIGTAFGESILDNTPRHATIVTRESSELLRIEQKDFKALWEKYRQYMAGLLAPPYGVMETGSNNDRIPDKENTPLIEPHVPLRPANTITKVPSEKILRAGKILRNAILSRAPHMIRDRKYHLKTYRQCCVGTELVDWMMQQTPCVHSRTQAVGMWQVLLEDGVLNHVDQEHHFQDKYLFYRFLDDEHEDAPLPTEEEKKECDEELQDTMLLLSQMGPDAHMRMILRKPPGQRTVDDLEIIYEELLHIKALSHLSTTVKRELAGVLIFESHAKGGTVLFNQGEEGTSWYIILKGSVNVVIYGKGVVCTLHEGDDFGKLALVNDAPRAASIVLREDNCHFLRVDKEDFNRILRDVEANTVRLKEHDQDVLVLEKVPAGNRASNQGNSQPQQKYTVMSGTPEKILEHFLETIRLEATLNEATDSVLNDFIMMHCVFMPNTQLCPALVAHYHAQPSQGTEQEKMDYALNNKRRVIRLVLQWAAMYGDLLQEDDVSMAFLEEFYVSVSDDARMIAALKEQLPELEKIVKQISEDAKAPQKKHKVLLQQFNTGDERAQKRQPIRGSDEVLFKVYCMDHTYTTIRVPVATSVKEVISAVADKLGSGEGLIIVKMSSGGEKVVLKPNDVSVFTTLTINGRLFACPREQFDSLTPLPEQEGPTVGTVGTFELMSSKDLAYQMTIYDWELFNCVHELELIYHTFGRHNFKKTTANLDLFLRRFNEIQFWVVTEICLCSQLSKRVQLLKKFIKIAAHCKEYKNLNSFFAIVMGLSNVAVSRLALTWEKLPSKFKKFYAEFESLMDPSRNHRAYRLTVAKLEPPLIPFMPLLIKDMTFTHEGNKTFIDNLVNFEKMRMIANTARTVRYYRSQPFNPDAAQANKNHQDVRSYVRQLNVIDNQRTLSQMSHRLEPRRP
For test [4] the target is unchanged. Put plainly: Confirmatory qHTS for antagonist of cAMP-regulated guanine nucleotide exchange factor 4 (EPAC2) (AID 1645885). For activity change, negative = inhibition: % is set by controls: 0 for no effect and ±100 for the full control effect. Note: nearly all actives have a fitted effect of over 25% in size.
Test [5] deals with Rap guanine nucleotide exchange factor 3 (Homo sapiens) (UniProt O95398). Put plainly: Counterscreen qHTS for antagonist of cAMP-regulated guanine nucleotide exchange factor 3 (EPAC1) (AID 1645888).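 Note: fluorescence loss as bound BODIPY-GDP is released from Rap1B; % of control where 0% means no effect.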 The procedure, abridged: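 Measured: fluorescence of BODIPY-GDP bound to Rap1B, which falls as exchange proceeds. Conditions include 50 uM competing GDP, 5 and 30 min reads, and a later cAMP challenge for antagonist detection.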
Chain of Rap guanine nucleotide exchange factor 3 (Homo sapiens) (O95398 whole entry, looked up): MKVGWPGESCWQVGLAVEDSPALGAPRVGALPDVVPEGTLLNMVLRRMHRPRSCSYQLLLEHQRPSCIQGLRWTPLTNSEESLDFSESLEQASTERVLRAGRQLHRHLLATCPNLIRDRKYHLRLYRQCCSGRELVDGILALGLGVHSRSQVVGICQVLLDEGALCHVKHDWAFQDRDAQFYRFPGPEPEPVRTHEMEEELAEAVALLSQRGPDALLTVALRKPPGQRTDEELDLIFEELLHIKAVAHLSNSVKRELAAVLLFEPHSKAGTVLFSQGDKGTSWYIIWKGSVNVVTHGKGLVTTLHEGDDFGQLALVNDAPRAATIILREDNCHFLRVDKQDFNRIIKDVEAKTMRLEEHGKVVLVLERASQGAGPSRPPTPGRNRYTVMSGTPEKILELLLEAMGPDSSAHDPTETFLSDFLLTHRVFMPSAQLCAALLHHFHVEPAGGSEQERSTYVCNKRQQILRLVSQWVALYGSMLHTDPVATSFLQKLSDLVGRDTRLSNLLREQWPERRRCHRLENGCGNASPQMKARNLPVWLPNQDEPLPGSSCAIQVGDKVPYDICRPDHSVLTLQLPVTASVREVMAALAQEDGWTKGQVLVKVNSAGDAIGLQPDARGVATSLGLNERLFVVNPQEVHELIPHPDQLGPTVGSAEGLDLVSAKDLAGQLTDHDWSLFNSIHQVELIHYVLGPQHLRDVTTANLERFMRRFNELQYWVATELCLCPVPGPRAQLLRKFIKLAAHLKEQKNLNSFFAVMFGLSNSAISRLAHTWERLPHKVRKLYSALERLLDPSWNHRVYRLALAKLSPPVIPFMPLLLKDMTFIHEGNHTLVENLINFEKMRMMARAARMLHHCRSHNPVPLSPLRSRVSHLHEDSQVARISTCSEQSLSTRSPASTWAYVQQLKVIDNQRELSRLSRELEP

Test [6] in a line: Primary qHTS to identify inhibitors of SARS-CoV-2 cell entry (AID 1645846; calls by dose curve; note: nearly all actives have a fitted effect of over 45% in size). Conditions: SARS-CoV-2 pseudovirus cell entry assay, luminescence; activity change, negative = inhibition: at 57.1 µM (top of the series) unless noted. The procedure, abridged:
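Data are normalized to wells receiving SARS-CoV-2-S pseudoparticles and those given bald particles. Entry signal was luciferase luminescence in stable hACE2 Expi293F cells, 48 hr post-infection, after 1 hr compound pretreatment.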

Each structure is given as a SMILES string. Results filed as inconclusive are left out. Activity calls are given as the source filed them. Unless noted, calls come from the whole dose curve; as a rule, active = well fitted curve in the direction sought with a large enough effect; inconclusive = small, poorly fitted or top-dose-only effect, or another doubt; inactive = no such curve, though single readings can be large; an effect the other way counts as inactive or inconclusive.

`Cc1ccc(N2C(=O)NC(=O)/C(=C\c3cc(C)n(-c4sc5c(c4C#N)CCCC5)c3C)C2=O)cc1`: in test [1], the Potency is 16.9 µM (active). Besides, the Potency result in test [2], in test [3] and in test [4] was “inactive” in each case. In addition, the result in test [5] was inactive.

Consider `O=C1NC(=O)N(c2cccc(Cl)c2)C(=O)/C1=C\c1ccc(Sc2nc3ccccc3[nH]2)o1`, for which the Potency in test [1] was 28.2 µM (active). Also, the Potency entry in test [2] is “inactive”. Moreover, the activation in test [3] was 5.77% [at 17.1 µM, percent relative to cAMP agonist control] (inactive). For the same compound, the activity change, negative = inhibition in test [4] is 0.757% [at 12.7 µM] (inactive); in test [5], 2.39% [at 30.8 µM] (inactive).

`Nc1c(C(=O)Nc2ccc(Br)cc2F)sc2nc3c(cc12)N1CCC3CC1`: the Potency result in test [1], in test [2] and in test [3] was “inactive” throughout. Moreover, the activity change, negative = inhibition in test [4] is -17.9% [at 12.7 µM] (inactive). Besides, the call in test [5] was inactive.

Take `FC(F)(F)c1ccc(/C=C/c2nc(COc3ccc(CCCCn4ccnn4)cc3)co2)cc1`: in test [6], the activity change, negative = inhibition was -95.9%.

Consider `CCN(CC)c1ccc(N=Cc2c(O)n(CCC3=CCCCC3)c(=O)[nH]c2=O)cc1`, for which, in test [1], the Potency is 75.7 µM (active). Further, the Potency entry in test [2], in test [3] and in test [4] was “inactive” in each case. For the same compound, the compound was called inactive in test [5].

`CCOC(=O)[C@]12Cc3cc(OC)ccc3[C@H]1N(Cc1ccccc1)C(=O)c1cc(F)c(F)cc12`: the Potency entry in test [1], in test [2], in test [3] and in test [4] was “inactive” in each case. Further, the call in test [5] was inactive.

The values are drawn from PubChem BioAssay (NCATS).
